The list is not random: actives were taken first. Their share in the collection is about 0.96%.
Resorufin autofl = qHTS Assay for Spectroscopic Profiling in Resorufin Spectral Region. Compound fluorescence, resorufin region 547/598 nm, buffer; active compounds read high. max dye-equivalent concentration, M. actives 0.04% (n = 59,000)
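Compounds in 100 mM Tris, pH 8.0, incubated 15 min at room temperature, then fluorescence read at 547 nm excitation/598 nm emission. Signal converted to dye-equivalent concentration via an on-plate six-point resorufin standard curve, per compound concentration.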
Fluorescein fluor = qHTS Assay for Spectroscopic Profiling in Fluorescein Spectral Region | max fluorescein-equivalent concentration, M | Compound autofluorescence, 480/540 nm, fluorescein-equivalent; active compounds read high | actives 0.91% (n = 59,000); in the data active = max fluorescein-equivalent concentration above about 10 nM; inconclusive = between about 1.1 nM and that limit
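First, buffer (100 mM Tris, pH 8.0) dispensed; second, compounds and fluorescein standards pinned in; third, 15 min room-temperature incubation; finally, imaging at ex 480 nm/em 540 nm. Fluorescence normalized against the six-point fluorescein curve.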
A488 autofl = qHTS Assay for Spectroscopic Profiling in A488 Spectral Region; AID 591, 2007; max dye equivalency, M; compound autofluorescence, A488 spectral region, dye equivalency; Compound Type: qHTS ECL - MLSMR; actives 0.1% (n = 59,000)
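Spectroscopic profiling in the A488 region: compounds in pH 8.0 Tris (100 mM), 15 min RT, CCD imaging with 480 nm excitation and 540 nm emission; responses normalized against A488 dye standards.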
A647 autofl = qHTS Assay for Spectroscopic Profiling in A647 Spectral Region; max dye-equivalent concentration, M; Compound fluorescence, A647 channel (570/671 nm), Tris buffer; AID 592, 2007; 59,000 tested, under 10 active;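 also: values scaled relative to a standard on each plate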
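Tris 100 mM pH 8.0; cpd + A647 stds pin-transferred; 15 min RT; CCD imager, ex 570/em 671. Output = A647-equivalent conc. per cpd conc.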
TexasRed autofl = qHTS Assay for Spectroscopic Profiling in Texas Red Spectral Region. Compound fluorescence, Texas Red channel, 547/618 nm; active compounds read high. max dye-equivalent concentration, M. actives 0.06% (n = 59,000); in the data active = max dye-equivalent concentration above about 10 nM; inconclusive = between about 1.1 nM and that limit
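Spectral interference profiling: each compound concentration's relative fluorescence, read with a 547 nm excitation and 618 nm emission filter pair, was normalized to a per-plate Texas Red standard curve.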
Rhodamine fluor = qHTS Assay for Spectroscopic Profiling in Rhodamine Spectral Region. Rhodamine-region fluorescence, 547/598 nm, Tris buffer; active compounds read high. max dye-equivalent concentration, M. actives 0.05% (n = 59,000). AID 594, 2007; in the data active = max dye-equivalent concentration above about 11 nM; inconclusive = between about 1.1 nM and that limit
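Compounds in 100 mM Tris buffer, pH 8.0, were incubated 15 min at room temperature, then read at 547 nm excitation and 598 nm emission. Fluorescence was normalized against a per-plate six-point rhodamine standard curve as dye-equivalent concentration.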
* hit, by the source's call; ! = repeats disagree. Unless noted, no rule for the calls is given here.

Screening Cc1c(C2Nc3ccccc3NC3=C2C(=O)CC(C)(C)C3)cnn1C (configuration not stated) returned Resorufin autofl inactive, Fluorescein fluor 1.1e-08M*!, A488 autofl inactive, A647 autofl 6.8e-09, TexasRed autofl inactive and Rhodamine fluor inactive.
Screening Cn1cc(C2=C(c3ccc(Cl)cc3Cl)C(=O)NC2=O)c2ccccc21 returned Resorufin autofl inconclusive, Fluorescein fluor 5e-07M*, A488 autofl 2.7e-08M*, A647 autofl 1.8e-09, TexasRed autofl inactive and Rhodamine fluor inconclusive.
Screening c1nc(NCCc2cnc[nH]2)c2[nH]cnc2n1 returned Resorufin autofl inactive, Fluorescein fluor inconclusive, A488 autofl inactive, A647 autofl 4.7e-08, TexasRed autofl inactive and Rhodamine fluor inactive.
Screening CCOc1cc(-c2ccc(N)c(OCC)c2)ccc1N returned Resorufin autofl inactive, Fluorescein fluor 9.8e-08M*, A488 autofl inconclusive, A647 autofl 1e-09, TexasRed autofl inactive and Rhodamine fluor inactive.
C=CCn1c(=O)/c(=C/c2cc(OC)c(OC)c(OC)c2)s/c1=C(/C#N)c1nc2ccccc2n1C was read as Resorufin autofl inactive, Fluorescein fluor 2.8e-07M*, A488 autofl 1.5e-08M*, A647 autofl 6.5e-08, TexasRed autofl inactive and Rhodamine fluor inactive.
COc1ccc(C2C=C(c3ccc(C)cc3)Nc3ncnn32)cc1 (configuration not stated) was read as Resorufin autofl inactive, Fluorescein fluor 1.1e-08M*, A488 autofl inactive, A647 autofl 1.8e-09, TexasRed autofl inactive and Rhodamine fluor inactive.
`COc1ccc2cc(C(c3nnnn3CCc3ccccc3)N3CCC(O)CC3)c(=O)[nH]c2c1` (configuration not stated) gave Resorufin autofl 1.3e-08M*, Fluorescein fluor 1.4e-08M*, A488 autofl inactive, A647 autofl 1.2e-09, TexasRed autofl 4.1e-08M* and Rhodamine fluor 2.4e-08M*.
Cc1cccc(-c2c3c(=O)n(C)c(=O)n(C)c3c3c(C)cc(C)nn23)c1 was read as Resorufin autofl inactive, Fluorescein fluor inconclusive, A488 autofl inactive, A647 autofl 3.2e-08, TexasRed autofl inactive and Rhodamine fluor inactive.
Screening CCOC(=O)C1=C(C(C)=O)C(c2cccnc2)C(C#N)=C(N)O1 (configuration not stated) returned Resorufin autofl inactive, Fluorescein fluor inactive, A488 autofl inactive, A647 autofl 3e-08, TexasRed autofl inconclusive and Rhodamine fluor inactive.
For O=C(CN1c2cccc3cccc(c23)S1(=O)=O)N1CCOCC1 the results were Resorufin autofl inactive, Fluorescein fluor 3.7e-08M*, A488 autofl inconclusive, A647 autofl 3.3e-08, TexasRed autofl inactive and Rhodamine fluor inactive.
For c1ccc2c3c([nH]c2c1)[C@@H]1[C@H]2CC[C@H]([C@H]4CCCN[C@H]42)N1CC3 the results were Resorufin autofl inactive, Fluorescein fluor inconclusive, A488 autofl inactive, A647 autofl 1.2e-09, TexasRed autofl inactive and Rhodamine fluor inactive.
Cc1c(CCC#N)c(N2CCN(C3CCCCC3)CC2)n2c(nc3ccccc32)c1C#N was read as Resorufin autofl inactive, Fluorescein fluor 1.1e-08M*, A488 autofl inactive, A647 autofl 2e-09, TexasRed autofl inactive and Rhodamine fluor inactive.
`C[C@@H]1O[C@@H](OC[C@@H]2O[C@@H](Oc3c(-c4ccc(O)c(O)c4)oc4cc(O)cc(O)c4c3=O)[C@H](O)[C@H](O)[C@@H]2O)[C@H](O)[C@H](O)[C@@H]1O` gave Resorufin autofl inactive, Fluorescein fluor inconclusive, A488 autofl inactive, A647 autofl 3.8e-09, TexasRed autofl inactive and Rhodamine fluor inactive.
`COc1ccccc1-c1nc(N(C)C)c2ccccc2n1` gave Resorufin autofl inactive, Fluorescein fluor inactive, A488 autofl inactive, A647 autofl 1.5e-08, TexasRed autofl inactive and Rhodamine fluor inactive.
CCOC(=O)c1csc(NC(=O)CSc2nnnn2-c2ccc(OCC)cc2)n1 was read as Resorufin autofl inactive, Fluorescein fluor 2.3e-08M*, A488 autofl inactive, A647 autofl 1e-09, TexasRed autofl inactive and Rhodamine fluor inactive.
For CCOc1cc(C2C(C#N)=C(N)OC(C)=C2C(C)=O)cc(Br)c1O (configuration not stated) the results were Resorufin autofl inactive, Fluorescein fluor 1.9e-07M*, A488 autofl 1.2e-08M*, A647 autofl 2.5e-09, TexasRed autofl inactive and Rhodamine fluor inactive.
Screening C[C@H](CN(C)C)C(O)(c1ccccc1)c1ccccc1 returned Resorufin autofl inactive, Fluorescein fluor inactive, A488 autofl inactive, A647 autofl 1e-09, TexasRed autofl inactive and Rhodamine fluor inactive.
`CCOc1cccc2cc(C(=O)N3CCc4ccccc43)c(=O)oc12` gave Resorufin autofl inconclusive, Fluorescein fluor inconclusive, A488 autofl inactive, A647 autofl 1e-09, TexasRed autofl 2.3e-08M* and Rhodamine fluor 1.1e-08M*.
Screening CN(C)c1ccc(/C=N/n2ncc3ccccc32)cc1 returned Resorufin autofl inactive, Fluorescein fluor inactive, A488 autofl inactive, A647 autofl 1e-09, TexasRed autofl inactive and Rhodamine fluor inactive.
Screening CCNc1ncc2nc(-c3cccs3)c(=O)n(CCC#N)c2n1 returned Resorufin autofl inactive, Fluorescein fluor 1.4e-08M*, A488 autofl inactive, A647 autofl 1e-09, TexasRed autofl inactive and Rhodamine fluor inactive.
CCCN1CCCc2cc(CN)ccc21 was read as Resorufin autofl inactive, Fluorescein fluor 3.3e-08M*, A488 autofl inconclusive, A647 autofl 1e-09, TexasRed autofl inactive and Rhodamine fluor inactive.
Screening c1ccc(N2CCN(c3nc4ccccc4n4nnnc34)CC2)cc1 returned Resorufin autofl inactive, Fluorescein fluor 1.9e-08M*, A488 autofl inactive, A647 autofl 3.7e-08, TexasRed autofl inactive and Rhodamine fluor inactive.
`COc1ccc(N(C)S(=O)(=O)c2ccc3c(c2)CCC(=O)N3)cc1` gave Resorufin autofl inactive, Fluorescein fluor inactive, A488 autofl inactive, A647 autofl 3.1e-09, TexasRed autofl inactive and Rhodamine fluor inactive.
Screening CCOC(=O)Nc1cc(C)ccc1OC returned Resorufin autofl inactive, Fluorescein fluor inactive, A488 autofl inactive, A647 autofl 1.2e-08, TexasRed autofl inconclusive and Rhodamine fluor inactive.
For COc1ccc(C(=O)N2CCC3(CC2)CN(C(=O)Nc2cccc(C#N)c2)C3)cc1 the results were Resorufin autofl inactive, Fluorescein fluor 1.1e-08M*, A488 autofl inactive, A647 autofl 1e-09, TexasRed autofl inactive and Rhodamine fluor inactive.

Screens from PubChem BioAssay.
